The campaign covered roughly 69,000 compounds. About 50 (0.07%) showed an effect of 50% or more. Only a selection was taken, and strong results are over-represented in it overall.

The target of this test is Lysine--tRNA ligase (Plasmodium falciparum (isolate 3D7)) (UniProt Q8IDJ8). In words: Pf-KRS-1 (Lysyl-RNA Synthetase-1, KRS-1, cytosolic KRS) from Plasmodium falciparum. Inhibitor assay, 384 well plate, luminescence read. The test is classed as functional. The arrangement: scale not given: in the data most compounds retested in dose-response had high values. Conditions: 30 µM.
Chain of Lysine--tRNA ligase (Plasmodium falciparum (isolate 3D7)) (Q8IDJ8 1-583): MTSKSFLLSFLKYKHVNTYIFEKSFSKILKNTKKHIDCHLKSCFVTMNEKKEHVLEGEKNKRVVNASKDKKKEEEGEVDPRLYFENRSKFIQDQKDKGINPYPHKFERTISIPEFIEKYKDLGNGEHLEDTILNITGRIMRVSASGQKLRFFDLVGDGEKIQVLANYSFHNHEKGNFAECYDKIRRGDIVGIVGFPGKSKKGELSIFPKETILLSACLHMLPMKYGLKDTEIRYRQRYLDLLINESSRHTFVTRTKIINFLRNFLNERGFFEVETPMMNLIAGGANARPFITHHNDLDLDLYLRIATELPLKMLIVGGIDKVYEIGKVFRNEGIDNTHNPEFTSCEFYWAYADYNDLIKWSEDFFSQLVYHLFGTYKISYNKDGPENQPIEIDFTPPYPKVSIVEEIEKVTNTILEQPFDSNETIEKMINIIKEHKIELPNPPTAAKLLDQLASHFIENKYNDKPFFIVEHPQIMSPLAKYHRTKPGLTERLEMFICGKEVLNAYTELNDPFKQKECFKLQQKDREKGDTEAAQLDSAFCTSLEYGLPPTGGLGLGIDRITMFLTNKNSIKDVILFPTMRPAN
As for `CCCN(CCc1cccc(F)c1)c1ccc2nnnn2n1`, the Percent Effect was found to be 10.9%.

`CC(NC(=O)C1=NN(C)C(=O)CC1)c1ccc(Cl)cc1` (configuration not stated): the Percent Effect is 6.56%.

As for `CNc1nc2c(s1)C(c1ccc(Cl)cc1Cl)CC(=O)N2` (configuration not stated), the Percent Effect is 47.4%.

As for `Cc1nccc([C@H]2C[C@@H]3CCN(S(C)(=O)=O)C[C@H]3O2)n1`, the Percent Effect amounted to -0.787%.

For the compound `CCCn1cc(NC(=O)c2ccncc2)ccc1=O`, the Percent Effect stood at 36.1%.

On to `O=C(NC1CCCC1)[C@H]1CC[C@@H]2[C@@H](CCN2c2ncc(F)cn2)O1`, for which the Percent Effect is -0.28%.

`CCc1ncc2c(n1)CN(CC1CCCCO1)CC2` (configuration not stated): the Percent Effect was 17.1%.

On to `c1ccc(CO[C@@H]2CN(Cc3ccoc3)[C@@H]3COC[C@@H]32)nc1`, for which the Percent Effect stood at -0.514%.

As for `CCC(=O)N1CC[C@H]2C(=O)N(Cc3ccc(OC)cc3)CCO[C@H]2C1`, the Percent Effect amounted to 4.55%.

Regarding `COc1cccc(CNCc2ccnc(N3CCOCC3)c2)c1OC`, the Percent Effect turned out to be 5.86%.

With `O=C(NCc1ccoc1)Nc1ccc(CN2CCOC2=O)cc1`, the Percent Effect is 2.38%.

In the case of `O=c1[nH]nc(-c2cccs2)c2sc(N3CCOCC3)nc12`, the Percent Effect was 7.56%.

As for `O=C1C[C@H]2[C@@H](CCN2C(=O)Cc2cccs2)N1Cc1ccncc1`, the Percent Effect was found to be 3.5%.

Take `Cc1ccc(S(=O)(=O)N2C[C@@H]3CCN[C@@H]3C2)cc1`: the Percent Effect came out at 2.57%.

In the case of `O=C1CO[C@H]2CN(C3CCOCC3)C[C@H]2N1Cc1ccccn1`, the Percent Effect is 2.85%.

As to `c1coc(-c2nc3c(c(N4CCCN5CCC[C@H]5C4)n2)CCNCC3)c1`, the Percent Effect is 0.644%.

In the case of `CCOCC(=O)N1CC[C@@H]2O[C@@H](C)C[C@H]2C1`, the Percent Effect was 2.15%.

Regarding `Cn1cc(NC(=O)NCc2ccsc2)ccc1=O`, the Percent Effect was 73.2%.

Consider `COc1ccc(CNC(=O)Nc2ccc(CN3CCOC3=O)cc2)cc1`, for which the Percent Effect amounted to 0.788%.

Regarding `Cc1noc(C)c1CN1CC[C@H]2[C@H]1CCN2CC1CCOCC1`, the Percent Effect stood at 59%.

For the compound `CCC1CCC(CNC(=O)c2c[nH]c(=O)c(Cl)c2)CC1` (configuration not stated), the Percent Effect was found to be 67.6%.

On to `O=c1[nH]c2c(c(=O)n1C1CCCCC1)CCC2NCc1ccccc1` (configuration not stated), for which the Percent Effect came out at 11.2%.

On to `CNC(=O)[C@@H]1C[C@H]2CN(Cc3csc(C)n3)C[C@H]2N1C(C)C`, for which the Percent Effect was 4.1%.

For the compound `CC(C)n1nc2c(cc1=O)CN(CC1CCCCO1)CC2` (configuration not stated), the Percent Effect came to 11.8%.

For `Cc1ncc2c(n1)CN(CC1CCCCO1)CC2` (configuration not stated), the Percent Effect was found to be 76.2%.

Regarding `O=S1(=O)C[C@@H]2[C@H](C1)N(Cc1ccoc1)CCN2Cc1ccncc1`, the Percent Effect came out at 8.97%.

As to `COCC(=O)N1CC[C@H]2[C@H]1CCN2CC(C)C`, the Percent Effect came to 7.19%.

On to `O=C1CC[C@]2(CC[C@@H](NCc3ccc4c(c3)OCO4)CC2)N1`, for which the Percent Effect was -2.96%.

For `O=C(Nc1cnccn1)[C@H]1C[C@H]2OCC[C@H]2N(c2ncc(F)cn2)C1`, the Percent Effect was 11.9%.

Consider `COc1ccc(C2CC(=O)NCc3nc(N(C)C)sc32)c(O)c1` (configuration not stated), for which the Percent Effect was 1.01%.

As to `COc1ccc(C2CCCN2c2nnc(C)s2)c(OC)c1` (configuration not stated), the Percent Effect came out at -1.09%.

Turning to `CN1C[C@@H]2CC[C@H](CC1=O)N2C(=O)c1ccc(-c2ccccc2)[nH]c1=O`, the Percent Effect is 16.3%.

As for `COc1ccccc1C1CC(=O)Nc2nc(N3CCCCC3)sc21` (configuration not stated), the Percent Effect was found to be 84.3%.

For `O=c1[nH]c2c(c(=O)n1C1CCCCC1)CCC2NCCc1ccccc1` (configuration not stated), the Percent Effect worked out at 55.6%.

For `Cc1ccc(-c2ccc(C3CNCCO3)nc2)cc1` (configuration not stated), the Percent Effect turned out to be 5.24%.

On to `CC(O)(CNc1ccc(Cl)c(C#N)n1)c1ccccc1` (configuration not stated), for which the Percent Effect is 8.49%.

As for `O=C1CC(c2ccccc2Br)c2sc(N3CCOCC3)nc2N1` (configuration not stated), the Percent Effect was found to be 60.1%.

Consider `CC(C)Oc1ccccc1C1CC(=O)Nc2nc(N3CCOCC3)sc21` (configuration not stated), for which the Percent Effect was 82.6%.

On to `COCc1nc2cc(NCc3sc(C)nc3C)ccc2o1`, for which the Percent Effect was 58.6%.

As for `CC(CCc1ccccc1)NC(=O)Nc1cnn(CC(N)=O)c1` (configuration not stated), the Percent Effect is 2.54%.

As for `COCCN1CCO[C@H]2CN(Cc3cccc(C)n3)C[C@H]21`, the Percent Effect was 2.71%.

For `Cc1cc(CN2C[C@@H]3CN(Cc4ccsc4)CCO[C@@H]3C2)no1`, the Percent Effect was 3.95%.

As for `CCC(=O)N1CCN(C(=O)c2ccc(COC)o2)[C@H]2CS(=O)(=O)C[C@H]21`, the Percent Effect is 1.62%.

Consider `Cc1cccc(NC2CCc3c2[nH]c(=O)n(C2CCCCC2)c3=O)c1C` (configuration not stated), for which the Percent Effect came to 32.2%.

Take `Cn1nc2c(cc1=O)CN(CC1CCCCO1)CC2` (configuration not stated): the Percent Effect was 50.5%.

As to `Cc1ccc(S(=O)(=O)N2C[C@@H]3C[C@@H](NC(=O)C(C)(C)C)[C@@H]3C2)cc1`, the Percent Effect was found to be 6.48%.

As to `COCCN1C(=O)[C@H]2CC[C@@H]1CN(S(=O)(=O)c1ccc(OC)cc1)C2`, the Percent Effect is 5.86%.

Consider `CNc1nc2c(s1)C(c1ccc(F)cc1Cl)CC(=O)N2` (configuration not stated), for which the Percent Effect turned out to be 82%.

`CCCn1cc(NC(=O)c2cccnc2O)ccc1=O`: the Percent Effect amounted to 10.4%.

For `N#Cc1cc2c(=O)n(CC(O)Cc3ccccc3)ccc2[nH]c1=O` (configuration not stated), the Percent Effect stood at 4.36%.

Take `O=C(NC1CC(F)(F)C1)[C@]12COC[C@H]1CN(Cc1ccsc1)C2`: the Percent Effect came to 3.2%.

In the case of `COC[C@@]12CCO[C@@H]1CCN(Cc1ccccc1OC)C2`, the Percent Effect was determined as 6.78%.

As for `Cc1noc(C)c1CN1CCO[C@H]2CN(CC3CC3)C[C@H]21`, the Percent Effect was found to be 2.54%.

For the compound `CCCN(C(=O)COC)c1nc2c(s1)CCc1c-2cnn1C`, the Percent Effect worked out at 74.8%.

For the compound `COc1cccc(CNc2nc(N3CCOCC3)ns2)c1OC`, the Percent Effect came to -2.52%.

For the compound `COCC(=O)N1CCN(S(=O)(=O)c2ccccc2)[C@H]2CS(=O)(=O)C[C@H]21`, the Percent Effect is 2.66%.

As for `CC1(C)CC(N2Cc3nc(N)ncc3C2=O)CC(C)(C)N1`, the Percent Effect is 1.77%.

With `COc1cccc(CN2C[C@@H]3COC[C@]3(CNC(=O)C3CC3)C2)c1`, the Percent Effect came out at 4.5%.

For `COC(=O)c1ccc2ccn(CC3CCCO3)c(=O)c2c1` (configuration not stated), the Percent Effect was 12.9%.

With `Cc1ncsc1CN1C[C@H]2OCC[C@H]2[C@H](C(=O)NCC2CC2)C1`, the Percent Effect is 0.98%.

Consider `Cn1nc2c(cc1=O)CN(Cc1nc(C3CC3)no1)CC2`, for which the Percent Effect stood at 8.16%.

As for `Cn1cc(NC(=O)N2CCCC2c2ccccn2)ccc1=O` (configuration not stated), the Percent Effect worked out at 78.9%.

Regarding `Cn1cc(NC(=O)CCc2ccsc2)ccc1=O`, the Percent Effect was determined as 7.87%.

As for `CNC(=O)[C@@H]1COC[C@H]2CN(C(=O)COc3ccccc3)C[C@H]21`, the Percent Effect is 5.31%.

As to `CNc1nc2c(s1)C(c1c(F)cccc1Cl)CC(=O)N2` (configuration not stated), the Percent Effect was 70%.

Regarding `CN1C[C@H]2CNC[C@@]2(C(=O)N2CCN(c3ncccc3C#N)CC2)C1`, the Percent Effect stood at 4.21%.

As for `CNc1nc2c(s1)C(c1cc(Cl)ccc1F)CC(=O)N2` (configuration not stated), the Percent Effect worked out at 44.9%.

These data come from ChEMBL document CHEMBL3988442, “University of Dundee, Small-Polar-MMV Screening Library” (2021).
